Data as given in the supplement of paper PMC6135742.
Several values for one entry are separate records, joined by “and”; a condition that tells them apart may be missing. Equal entries are not always repeated. Structures can show the parent of a compound that is named as a salt. ± gives the standard deviation of the averaged measurements. Whole data set: some 2,600 compounds, median “total cell number (DAPI+ nuclei) relative to DMSO vehicle control” near -1.4, cut for the lowest 2% near -23. The entries come from a sample that favours the lowest values as a whole.

These molecules were tested on jimpy (Plp1 jimpy) mouse iPSC-derived oligodendrocyte progenitor cells (assay: total cell number (DAPI+ nuclei) relative to DMSO vehicle control (SDs above negative control mean); higher = more surviving cells). Details: 10 µM; 3 days.
Description: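 Primary phenotypic screen of >3,000 bioactive compounds (Selleck L1700 and Sigma LO1280 libraries) at a single dose of 10 µM. Compounds were added to jimpy (Plp1 mutant) mouse iPSC-derived OPCs at the start of thyroid hormone-induced oligodendrocyte differentiation, one well per compound in 384-well plates. After 3 days cells were stained for MBP, Sox10 and DAPI and imaged with an Operetta system. MBP+ oligodendrocyte number and total cell number were expressed as the number of SDs above the mean of the DMSO negative control on the same plate (n=16 control wells per plate). Hits were defined as >=4 SD for oligodendrocytes and >=2 SD for total cells.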

Structure (SMILES) | total cell number
CC(C)(C)C(=O)Oc1ccc(S(=O)(=O)Nc2ccccc2C(=O)NCC(=O)O)cc1 [Sivelestat sodium salt hydrate] | 0.0346
OCCN1CCN(CC/C=C2/c3ccccc3Sc3ccc(C(F)(F)F)cc32)CC1 [cis-(Z)-Flupenthixol dihydrochloride] | -7.96
CN(C)CCN1C(=O)c2cccc3cc(N)cc(c23)C1=O [Amonafide] | -24
O=C(CCCCCN1C(=O)c2cccc3cccc(c23)C1=O)NO [Scriptaid] | -6.21
CC(NC(=O)c1ccccc1/N=C/c1c(O)ccc2ccccc12)c1ccccc1 (centres undefined) [Sirtinol] | -0.73
CCC(=O)O[C@]1(C(=O)CCl)[C@@H](C)C[C@H]2[C@@H]3C[C@H](F)C4=CC(=O)C=C[C@]4(C)[C@@]3(F)[C@@H](O)C[C@@]21C [Halobetasol Propionate] | 10.4
O=C(O)CC[C@H]1CC[C@@](c2cc(F)ccc2F)(S(=O)(=O)c2ccc(Cl)cc2)CC1 | 0.0291
CC(C)(C)c1cnc(CSc2cnc(NC(=O)C3CCNCC3)s2)o1 | -22.9
Nc1ncnc2c1nc(Br)n2C1OC2COP(=O)(O)O[C@@H]2C1O (some centres undefined) [8-Bromo-cAMP sodium] | -0.722
CC(C)[C@H]1C(=O)N[C@@H](CCCNC(=N)N)C(=O)NCC(=O)N[C@@H](CC(=O)O)C(=O)N[C@H](Cc2ccccc2)C(=O)N1C [Cilengitide] | 1.19
COc1cc(Nc2c(C#N)cnc3cc(OCCCN4CCN(C)CC4)c(OC)cc23)c(Cl)cc1Cl [Bosutinib (SKI-606)] | -26.4
COc1cc(Nc2c(C#N)cnc3cc(OCCCN4CCN(C)CC4)c(OC)cc23)c(Cl)cc1Cl [Bosutinib] | -10.5
COc1cc(C(=O)OCCCN2CCCN(CCCOC(=O)c3cc(OC)c(OC)c(OC)c3)CC2)cc(OC)c1OC [Dilazep hydrochloride] | -5.8
COc1cc2/c(=N/c3ccc(Br)cc3F)nc[nH]c2cc1OCC1CCN(C)CC1 [Vandetanib (ZD6474)] | -26.7
COc1cc2nc(N3CCCN(C)CC3)nc(NC3CCN(Cc4ccccc4)CC3)c2cc1OC | -10.1 and -15.2
COc1ccc(C[C@H](NC(=O)[C@H](C)NC(=O)CN2CCOCC2)C(=O)N[C@@H](Cc2ccccc2)C(=O)[C@@]2(C)CO2)cc1 | -12.1
CC(C)(N)c1ncc(-c2ccc(OC(F)(F)F)cc2)[nH]1 | -3.28
Oc1cccc(-c2nc(N3CCOCC3)c3oc4ncccc4c3n2)c1 | -21
N#CC(C#N)=C(N)/C(C#N)=C/c1cc(O)c(O)c(O)c1 [Tyrphostin 51] | -1.44
C[C@@H](Oc1cc(-c2cnn(C3CCNCC3)c2)cnc1N)c1c(Cl)ccc(F)c1Cl | -27.1
C[C@H](Oc1cc(-c2cnn(C3CCNCC3)c2)cnc1N)c1c(Cl)ccc(F)c1Cl [(S)-crizotinib] | -15.7
Fc1cc(-c2cccc3ncc(-c4cnn(C5CCNCC5)c4)nc23)cc(F)c1CN1CCOCC1 | -12.4
C=CCc1cccc(/C=N/NC(=O)CN2CCN(Cc3ccccc3)CC2)c1O | -9.01 ± 1.4
O=C(Nc1ccc(S(=O)(=O)Nc2ccccc2Cl)c(Cl)c1)c1ccccn1 | 0.173
O=c1cc2c(=O)oc3cc(O)c(O)oc3c2c(O)c1O [Galloflavin potassium] | -1.51

Structure (SMILES) | total cell number
CN1CCN(C(=O)c2cc3cc(Cl)ccc3[nH]2)CC1 | -2.98
Cc1[nH]c(/C=C2\C(=O)Nc3ccc(S(=O)(=O)Cc4c(Cl)cccc4Cl)cc32)c(C)c1C(=O)N1CCC[C@@H]1CN1CCCC1 | -27.2
Cc1[nH]c(/C=C2\C(=O)Nc3ccc(S(=O)(=O)N(C)c4cccc(Cl)c4)cc32)c(C)c1C(=O)N1CCN(C)CC1 | -26.7
CC(C)C[C@H](NC(=O)[C@H]1O[C@@H]1C(=O)O)C(=O)NCCCCN=C(N)N | -3.4 ± 0.35
CN1[C@@H]2CC[C@H]1C[C@@H](OC(=O)C(O)c1ccccc1)C2 (mixture of isomers) [DL-Homatropine hydrobromide] | 0.0407
Cc1nc(NC(=O)N2CCC[C@H]2C(N)=O)sc1-c1ccnc(C(C)(C)C(F)(F)F)c1 | -10.3
COc1cc(C(O)C(=O)O)ccc1O (racemic) [(±)-Vanillylmandelic acid] | -0.443
CC(=O)Nc1nc(C)c(-c2ccc(Cl)c(S(=O)(=O)NCCO)c2)s1 | -15.8
C[C@H](c1ccc(F)cc1CCCC(=O)O)N(c1cc(F)ccc1F)S(=O)(=O)c1ccc(Cl)cc1 | -4.06
COc1cc(OC)cc(-c2cc3cnc(N)nc3nc2NC(=O)NC(C)(C)C)c1 | -5.24
CCN(CC)CCCCCCCCOC(=O)c1cc(OC)c(OC)c(OC)c1 [TMB-8 hydrochloride] | 2.1
CCN(CC)CCCCNc1ncc2cc(-c3cc(OC)cc(OC)c3)c(NC(=O)NC(C)(C)C)nc2n1 | -24.8
C=C1CC[C@@H]2[C@](C)(CO)[C@H](O)CC[C@@]2(C)[C@@H]1C/C=C1/C(=O)OC[C@H]1O [Andrographolide] | -9.57
C=CC(=O)Nc1ccc2ncnc(Nc3cccc(Br)c3)c2c1 | -13.1
N[C@@H](Cc1ccc(F)cc1)C(=O)O [p-Fluoro-L-phenylalanine] | -1.39
Cc1ccc([N+](=O)[O-])cc1S(=O)(=O)N(C)/N=C/c1cnc2ccc(Br)cn12 | -25.8
O=C(O)C1=CO[C@@H](O[C@@H]2O[C@H](CO)[C@@H](O)[C@H](O)[C@H]2O)[C@@H]2C(CO)=CC[C@H]12 [Geniposidic acid] | -0.368
COc1ccc(S(=O)(=O)Nc2nc(-c3cccc([N+](=O)[O-])c3)cs2)cc1OC | -0.431
O=C(c1cc(O)c(O)c([N+](=O)[O-])c1)c1ccccc1F | 0.768
CN(C)CC[C@H](CSc1ccccc1)Nc1ccc(S(=O)(=O)NC(=O)c2ccc(N3CCN(Cc4ccccc4-c4ccc(Cl)cc4)CC3)cc2)cc1[N+](=O)[O-] | -23.1
CC1(C)CCC(c2ccc(Cl)cc2)=C(CN2CCN(c3ccc(C(=O)NS(=O)(=O)c4ccc(N[C@H](CCN5CCOCC5)CSc5ccccc5)c(S(=O)(=O)C(F)(F)F)c4)cc3)CC2)C1 [ABT-263 (Navitoclax)] | -16.7
CC1(C)CCC(CN2CCN(c3ccc(C(=O)NS(=O)(=O)c4ccc(NCC5CCOCC5)c([N+](=O)[O-])c4)c(Oc4cnc5[nH]ccc5c4)c3)CC2)=C(c2ccc(Cl)cc2)C1 | -3.38
CCOC(=O)c1c(CSc2ccccc2)n(C)c2cc(Br)c(O)c(CN(C)C)c12 [Arbidol HCl] | -4.97
COC(=O)C1=C(C)NC(C)=C(C(=O)OCCN2CCN(C(c3ccccc3)c3ccccc3)CC2)C1c1cccc([N+](=O)[O-])c1 (centres undefined) [Manidipine 2HCl] | -11.4
COC(=O)C1=C(C)NC(C)=C(C(=O)OCCN2CCN(C(c3ccccc3)c3ccccc3)CC2)C1c1cccc([N+](=O)[O-])c1 (centres undefined) [Manidipine] | -13

Structure (SMILES) | total cell number
C=CCN1CCc2cc(O)c(O)cc2C(c2ccccc2)C1 (racemic) | -1.7
C[C@@]1(C(=O)Nc2ccc(F)nc2)CCCN1c1nc(Nc2cc(C3CC3)n[nH]2)c2cccn2n1 | -24.7
O=C(COc1cccc2c(=O)[nH]ccc12)c1ccccc1 | -0.123
CCc1ccc2c(-c3cccc(Cl)c3)nc(=O)n(CC)c2n1 | 0.722
CC(C)NC[C@@H](C(=O)N1CCN(c2ncnc3c2[C@H](C)C[C@H]3O)CC1)c1ccc(Cl)cc1 | -8.76
COc1ccc(C2=N[C@@H](c3ccc(Cl)cc3)[C@@H](c3ccc(Cl)cc3)N2C(=O)N2CCNC(=O)C2)c(OC(C)C)c1 [Nutlin-3] | -23.5
C=C1C(=O)O[C@@H]2/C=C(\C)CC/C=C(\C)CC[C@@H]12 [Costunolide] | -21
CN1CCN(c2ccc3nc(-c4c(N)c5c(F)cccc5[nH]c4=O)[nH]c3c2)CC1 [Dovitinib (TKI-258, CHIR-258)] | -25.7
CN1CCN(c2ccc3nc(-c4c(N)c5c(F)cccc5[nH]c4=O)[nH]c3c2)CC1 [Dovitinib (TKI-258) Dilactic Acid] | -12.1
COc1cc(CCc2cc(NC(=O)c3ccc(N4CC(C)NC(C)C4)cc3)n[nH]2)cc(OC)c1 (centres undefined) | -10.9
NC/C=C/C(=O)O [(E)-4-amino-2-butenoic acid] | -1.89
CC(C)NCC(O)COc1cccc2ccccc12 (racemic) [(±)-Propranolol hydrochloride] | -1.57
c1ccc(-c2[nH]ncc2-c2ccnc3ccccc23)nc1 | -2.66
OC[C@H]1O[C@H]([S-])[C@H](O)[C@@H](O)[C@@H]1O.[Au+] [Aurothioglucose] | -2.94
O=C(c1ccc(/C=C/c2n[nH]c3ccccc23)cc1)N1CCNCC1 | -13.2
COCC[n+]1c2c(n(Cc3cnccn3)c1C)C(=O)c1ccccc1C2=O [YM155 (Sepantronium Bromide)] | -27.7
Cc1ccc2c(c1)C(=O)C1(O)CCN(c3ccccc3)C1=N2 (single isomer, unassigned; (-)) [(-)-Blebbistatin] | -14.8
CN1CCN(CCOc2cc(OC3CCOCC3)c3c(Nc4c(Cl)ccc5c4OCO5)ncnc3c2)CC1 [Saracatinib (AZD0530)] | -22.8
CNC(=O)CN1CCC(Oc2cc3c(Nc4cccc(Cl)c4F)ncnc3cc2OC)CC1 [AZD8931 (Sapitinib)] | -10.1
Cc1ccc(Sc2cncc3sc(C(N)=O)cc23)cc1 | 0.0291
O=C(Nc1ccccc1)N1CCN(c2nc(-c3ccccc3)ns2)CC1 | 0.543
CC(C)C[C@H](C(=O)O)c1cc(-c2ccc(C(F)(F)F)cc2)cc(-c2ccc(C(F)(F)F)cc2)c1 | 10.7
COc1ccccc1CN[C@H]1CCCN[C@H]1c1ccccc1 | -1.93
CCCCCCCCCCCCCCCCn1cc[n+](Cc2ccccc2)c1C | -16.7
